{"source": "ChEMBL document CHEMBL3988442", "about": "“University of Dundee, Small-Polar-MMV Screening Library” (2021)", "note": "The whole screen tested about 38,000 compounds, of which about 1,200 (3.2%) showed an effect of 50% or more. The median lay at about -58%. Many of the other results were omitted from the sample, so strong results are more common in it than they were."}
{"test_system": "Plasmodium falciparum", "assay": "Calibr Malaria Delayed Death Assay SOP", "type": "functional, organism-based", "set-up": "scale not given: in the data most compounds retested in dose-response had high values", "conditions": "concentration 4.99e-06 (unit not given; other assays of the set use mol/L)", "units": {"Percent Effect": "%"}}
{"smiles": "COCCN(Cc1sccc1C)C(=O)COc1ccccc1O", "Percent Effect": -70.17}
{"smiles": "Cc1nc(NCCC23CCCN2CCC3)cc(C2CCCNC2)n1", "note": "(stereo not drawn)", "Percent Effect": -30.47}
{"smiles": "CC(C)(C)OC(=O)N1CCN(S(C)(=O)=O)C2(CCCCC2)C1", "Percent Effect": -78.85}
{"smiles": "CN1CC[C@H](N(C)Cc2ccccc2)C[C@H](O)C1", "Percent Effect": 2.065}
{"smiles": "CC(=O)Nc1nc(C2CCN(C(=O)c3cncs3)CC2)cs1", "Percent Effect": 38.41}
{"smiles": "Cn1cc(CN2CCCC(CCc3ccc(F)cc3)C2)cn1", "note": "(stereo not drawn)", "Percent Effect": 73.58}
{"smiles": "CCOC(=O)C1(CCOC)CCN(Cc2nccn2CC)CC1", "Percent Effect": -18.48}
{"smiles": "CC(=O)N1CCN(CCNS(=O)(=O)c2cccc(F)c2)CC1", "Percent Effect": -79.38}
{"smiles": "COc1ccc(CN2C[C@@H]3OCCN(CCN(C)C)[C@@H]3C2)cc1.O=C(O)C(F)(F)F.O=C(O)C(F)(F)F.O=C(O)C(F)(F)F", "Percent Effect": 65.18}
{"smiles": "N#Cc1ccc(CNC(=O)NC2CCN(c3ncccn3)CC2)cc1", "Percent Effect": -82.81}
{"smiles": "CC(C)CC(Cc1cccc(Br)c1)C(=O)O", "note": "(stereo not drawn)", "Percent Effect": -132.5}
{"smiles": "Cc1ccnc(OCC(=O)N2CCCC2)n1", "Percent Effect": -75.67}
{"smiles": "CS(=O)(=O)CCCNC(=O)NC1CC(c2cccc(Cl)c2)C1", "note": "(stereo not drawn)", "Percent Effect": -17.33}
{"smiles": "COc1ccccc1C1(CNc2cn[nH]c(=O)c2Cl)CCOCC1", "Percent Effect": -35.38}
{"smiles": "Cc1noc(C)c1CN1CC[C@H](OCC2CC2)[C@@H](Cc2ccccc2)C1", "Percent Effect": 60.12}
{"smiles": "CCN1CCn2cc(CNC(=O)c3cnn(C)c3)nc2C1.O=C(O)C(F)(F)F.O=C(O)C(F)(F)F", "Percent Effect": -97.9}
{"smiles": "COCCN(C)c1nc(-c2ccncc2)nc2c1CCN(C(C)=O)C2", "Percent Effect": -64.34}
{"smiles": "CC(C)(C)c1ccc(C(=O)C2CCCN(C(=O)CNS(C)(=O)=O)C2)cc1", "note": "(stereo not drawn)", "Percent Effect": -75.07}
{"smiles": "CO[C@H]1CCN(c2ncc(F)cn2)[C@@H]2CN(Cc3ccco3)C[C@H]12.O=C(O)C(F)(F)F.O=C(O)C(F)(F)F", "Percent Effect": 62.54}
{"smiles": "Cc1cccnc1[C@H](C)Nc1nc(-c2cccnc2)nc2c1CNC2", "Percent Effect": 77.9}
{"smiles": "FC1(F)CCN(Cc2cccnc2)CC12CCN(c1cnccn1)C2.O=C(O)C(F)(F)F.O=C(O)C(F)(F)F.O=C(O)C(F)(F)F", "note": "(stereo not drawn)", "Percent Effect": -45.54}
{"smiles": "CO[C@@H]1CN(c2ccccc2)S(=O)(=O)[C@@]12CCNC2", "Percent Effect": -24.96}
{"smiles": "Cc1ccsc1C(O)CNC(=O)Cc1ccc(F)cc1", "note": "(stereo not drawn)", "Percent Effect": -29.72}
{"smiles": "CN(C)C(=O)CO[C@H]1CN(Cc2ccc3c(c2)OCO3)[C@@H]2COC[C@H]12.O=C(O)C(F)(F)F", "Percent Effect": -65.25}
{"smiles": "COc1nn(C)c2c1CCCN(C(=O)c1cscn1)C2", "Percent Effect": -85.03}
{"smiles": "Cn1c(-c2cc3n(n2)CCCN(CC(=O)O)C3)nc2ccccc21", "Percent Effect": -285}
{"smiles": "COCCN1CC[C@@H]2CN(Cc3cccnc3OC)C[C@@H]2C1.O=C(O)C(F)(F)F.O=C(O)C(F)(F)F", "Percent Effect": -74.35}
{"smiles": "CCc1ccc(NC(=O)N2C[C@H]3C[C@H](C(=O)NC(C)C)[C@@H](C2)O3)cc1", "Percent Effect": 25.32}
